# PubChem BioAssay (EPA / NIEHS)
# “And” between values parts separate entries of the source, which are not always exact repeats. Equal entries are not always repeated. Records with an inconclusive call do not appear. The source made the active and inactive calls. Rule for the calls, unless noted: active = hit-call score of the fitted dose curve at least 0.9, where 1 is the maximum; inconclusive = response in the unintended direction; inactive = score below 0.9.
# Experiments:
# [1] = TOX21_p53_BLA_p2_viability: Viability Assessment in the Tox21 HCT-116 p53 Agonism Beta-lactamase Assay, Phase 2 (AID 2283591);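 note: actives lower the ATP signal meaning cytotoxicity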
# Outline: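 Cytotoxicity readout: CellTiter-Glo ATP luminescence, 30 min at room temperature, after the beta-lactamase read. Cells were HCT116 exposed 16 h at 37C to compounds pin-transferred at 217-fold dilution from DMSO stocks.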
# [2] = TOX21_p53_BLA_p3_viability: Viability Assessment in the Tox21 HCT-116 p53 Agonism Beta-lactamase Assay, Phase 3 (AID 2283593);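 note: cells exposed to compound for 16 h before reading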
# Outline: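 Cellular ATP was quantified by CellTiter-Glo luminescence, read after 30 min at room temperature. Beforehand, HCT116 cells (4000/well) received compound 5 h post-seeding, 217-fold diluted from DMSO, then incubated 16 h at 37C.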
# [3] = TOX21_p53_BLA_p5_viability: Viability Assessment in the Tox21 HCT-116 p53 Agonism Beta-lactamase Assay, Phase 5 (AID 2283600)
# Outline: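 Counter-readout for cytotoxicity: ATP-dependent luminescence from CellTiter-Glo, read in the beta-lactamase wells after 30 min at RT, following a 16 h compound exposure at 37C.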
# [4] = biological target: Cellular tumor antigen p53 (Homo sapiens) (UniProt P04637); experiment: TOX21_p53_BLA_p4_ratio: Tox21 HCT-116 p53 Agonism Beta-lactamase Assay, Ratio, Phase 4 (AID 2283601)
# Sequence of Cellular tumor antigen p53 (Homo sapiens) (P04637 whole entry, looked up): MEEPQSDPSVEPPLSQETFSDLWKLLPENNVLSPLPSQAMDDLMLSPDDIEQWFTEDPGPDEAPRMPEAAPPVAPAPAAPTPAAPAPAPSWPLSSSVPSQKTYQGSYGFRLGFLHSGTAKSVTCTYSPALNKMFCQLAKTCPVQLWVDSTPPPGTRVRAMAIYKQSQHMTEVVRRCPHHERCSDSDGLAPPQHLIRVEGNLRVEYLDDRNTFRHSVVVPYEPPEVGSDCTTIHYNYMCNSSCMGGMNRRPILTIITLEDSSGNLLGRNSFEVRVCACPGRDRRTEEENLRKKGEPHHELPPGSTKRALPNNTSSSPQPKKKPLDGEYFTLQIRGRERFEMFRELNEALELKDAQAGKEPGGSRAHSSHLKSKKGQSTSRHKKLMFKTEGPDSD
# Outline: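 Signal is the blue/green (460nm/530nm) ratio of cleaved versus uncleaved CCF4-AM substrate, read after 2 h substrate loading. Cells were HCT116 carrying the p53-responsive beta-lactamase reporter, dosed 16 h at 37C, 5% CO2; CellTiter-Glo measured in parallel.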
# [5] = TOX21_p53_BLA_p4_viability: Viability Assessment in the Tox21 HCT-116 p53 Agonism Beta-lactamase Assay, Phase 4 (AID 2283597);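 note: hits lower the luminescence signal meaning cytotoxicity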
# Outline: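 Compound exposure of HCT116 cells lasts 16 h at 37C, 5% CO2, with DMSO stocks diluted 217-fold. Cellular ATP is then quantified by CellTiter-Glo luminescence after 30 min at room temperature.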
# [6] = biological target: Cellular tumor antigen p53 (Homo sapiens) (UniProt P04637); experiment: TOX21_p53_BLA_p5_ratio: Tox21 HCT-116 p53 Agonism Beta-lactamase Assay, Ratio, Phase 5 (AID 2283599)
# Outline: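 Beta-lactamase reporter ratio (blue 460 nm over green 530 nm, 405 nm excitation) after 2 h CCF4-AM loading, in HCT-116 cells exposed 16 h at 37 C to compounds pinned at 217-fold dilution. Increases relative to DMSO baseline scored.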
# [7] = CCTE_Harrill_HTTr_Viability_MCF7: CCTE's 6-hour Cell Viability Assessment for the High-Throughput Transcriptomics (HTTr) Platform, in MCF-7 cells cultured in DMEM + 10% fetal bovine serum, Harrill Lab (AID 2284010; active = hit-call score of the fitted dose curve at least 0.9, where 1 is the maximum; inactive = score below 0.9)
# Outline: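 Cells were dosed with chemicals in an eight-point dilution series, imaged 6 hours later for propidium iodide uptake, and the endpoint was analyzed by bidirectional fitting against DMSO as negative control.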
# [8] = CCTE_Harrill_HTTr_Apoptosis_MCF7: CCTE's 6-hour Apoptosis Assessment for the High-Throughput Transcriptomics (HTTr) Platform, in MCF-7 cells cultured in DMEM + 10% fetal bovine serum, Harrill Lab (AID 2284011; active = hit-call score of the fitted dose curve at least 0.9, where 1 is the maximum; inactive = score below 0.9)
# Outline: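 Cells are dosed with test chemicals at eight concentrations and imaged 6 hours later for caspase-3/7 activity using a green fluorogenic detection reagent. Activity is fitted in both directions against DMSO controls.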
# [9] = CCTE_Harrill_HTTr_CellCount_MCF7: CCTE's Cell Proliferation Assessment for the High-Throughput Transcriptomics (HTTr) Platform, Harrill Lab (AID 2284012);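 note: count of Hoechst-stained nuclei per well by high-content imaging in MCF-7 cells; cells exposed to compound for six hours; intended direction is loss of nuclei count meaning fewer cells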
# Outline: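 Chemicals in eight-point dilution series are added to MCF-7 cells for six hours, nuclei are stained with Hoechst and imaged, and per-well nuclei counts are fitted in both directions relative to DMSO controls.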
# [10] = biological target: Cellular tumor antigen p53 (Homo sapiens) (UniProt P04637); experiment: TOX21_p53_BLA_p3_ratio: Tox21 HCT-116 p53 Agonism Beta-lactamase Assay, Ratio, Phase 3 (AID 2283596)
# Outline: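 HCT116 p53-bla cells (4000/well) given compound in DMSO (217-fold dilution) after 5 h, incubated 16 h at 37C. CCF4-AM substrate 2 h at room temperature; 460/530 nm emission ratio, gain fitted against DMSO.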
structure (smiles),measurement,setting,value
O=C1NCN(c2ccccc2)C12CCN(CC1COc3ccccc3O1)CC2 (centres undefined),outcome,[1],inactive
same,outcome,[2],inactive
same,outcome,[3],inactive
same,outcome,[4],inactive
CCC1(c2ccccc2)CCC(=O)NC1=O (centres undefined),outcome,[1],inactive
same,outcome,[2],inactive
same,outcome,[3],inactive
O=C(Cl)/C=C/C(=O)Cl,outcome,[1],inactive
same,outcome,[2],inactive
same,outcome,[5],inactive
same,outcome,[6],inactive
same,outcome,[3],inactive
same,outcome,[4],inactive
[Cl-].[Cl-].[Cl-].[Fe+3],outcome,[1],inactive
same,outcome,[2],inactive
same,outcome,[5],inactive
same,outcome,[3],inactive
same,outcome,[7],inactive
same,outcome,[8],inactive
same,outcome,[9],inactive
O=C(O)CBr,outcome,[1],inactive
same,outcome,[2],inactive
same,outcome,[5],inactive
same,outcome,[6],inactive
same,outcome,[3],inactive
same,outcome,[4],inactive
Oc1cc[c]([Hg][Cl])cc1,AC50,[1],20.9 µM (active) and 10.7 µM (active)
same,AC50,[10],30.1 µM (active) and 35.2 µM (active)
same,AC50,[5],20.4 µM (active) and 9.85 µM (active)
same,AC50,[6],39.2 µM (active) and 17.4 µM (active)
same,AC50,[3],25.3 µM (active) and 10.5 µM (active)
same,AC50,[4],41 µM (active) and 19.2 µM (active)
CC(C)CCCCCOC(=O)c1ccccc1C(=O)OCCCCCC(C)C,outcome,[1],inactive
same,outcome,[2],inactive
same,outcome,[5],inactive
same,outcome,[4],inactive
S=C=NCCc1ccccc1,outcome,[1],inactive
same,AC50,[10],59.3 µM (active)
CNC(=O)Oc1cc(C)cc(C(C)C)c1,outcome,[1],inactive
same,outcome,[10],inactive
same,outcome,[5],inactive
same,outcome,[6],inactive
same,outcome,[3],inactive
same,outcome,[4],inactive
